mHTT-CaM PPI inh – mutant huntingtin-calmodulin interaction inhibitors – biochemical, AlphaScreen, primary screen. P42858. AID 1671202, 2021. AlphaScreen His-mHTT/GST-CaM binding, luminescence. inhibition, % at 15 µM. 190,000 tested, 3.6% active
Pf apPOL block – Pf-apPOL inhibitors, biochemical, fluorescence. inhibition, % at 10 µM. Plasmodium falciparum apicoplast DNA polymerase (apPOL). 210,000 tested, 0.25% active. Recombinant Pf-apPOL, molecular beacon fluorescence, 1.5 h
Numbers stand for hits; i = inactive; nt = no result shown. Only some compounds are listed: those with a hit (about 3.6% of all), similar ones and a draw of the others. No stated cut-off is given here; in the data, active means inhibition above about 50%; inactive means the rest.

SMILES | mHTT-CaM PPI inh | Pf apPOL block
O=C(C1CCN(c2cncnc2N2CCOCC2)CC1)N1CCOCC1 | i | i
CCOc1ccc(-n2c(=O)c3sccc3n(CC(=O)N(CC)Cc3ccccc3)c2=O)cc1 | i | i
COc1cccc(NC(=O)c2cc(Br)ccc2OC)c1 | i | i
N#CC1=C(N)Oc2c(C=Nc3ccccc3)ccc(O)c2C1c1cccc([N+](=O)[O-])c1 (stereo not drawn) | 100 | i
O=C(Nc1nnc(-c2ccc(F)cc2)o1)c1ccc(S(=O)(=O)N2CCc3ccccc3C2)cc1 | i | i
O=C1NN(c2ccc(Br)cc2)C(=O)/C1=C/c1ccc([N+](=O)[O-])o1 | 97 | i
CCOc1ccc(CCNC(=O)Cn2nnc(-c3ccc(OC)cc3)n2)cc1OCC | 76 | i
Oc1c(C=NCc2ccc(Cl)cc2Cl)[nH]c2ccc(Br)c(Cl)c12 | 58 | i
COc1cc(/C=C2/C(=O)N(c3ccccc3)N=C2C)ccc1OCc1ccccc1 | i | i
COc1ccccc1Nc1nc(-c2c(C)nc3sccn23)cs1 | 80.0 | i
COc1ccc(Nc2nc(Cl)nc(Nc3cccc([N+](=O)[O-])c3)n2)cc1 | 78 | i
Oc1c(Cl)cc(Cl)cc1CNc1ccc(F)c(F)c1 | 100.3 | i
CC1(C)OC(=O)C(=Cc2ccc(-c3cccc([N+](=O)[O-])c3)o2)C(=O)O1 | i | i
CC(C)NC(=O)c1ccc(OCC2CCCN2C(=O)c2ccc(Cl)cc2)cc1 (stereo not drawn) | i | i
Cc1ccc(C(=O)N2CCN(c3nc(CN4CCOCC4)cs3)CC2)cc1 | i | i
CCOc1ccc(/C=C2\SC(=NS(=O)(=O)c3ccc(C)cc3)NC2=O)cc1 | 51 | i
O=C(CN1C(=O)C(c2ccccc2)=NC12CCCCCC2)Nc1ccccc1 | i | i
Cc1nc(Nc2ccc3c(c2)OCCO3)nc(Nc2ccc3c(c2)OCCO3)c1[N+](=O)[O-] | i | nt
CSc1nnc2c(n1)OC(c1ccc(C(=O)O)cc1)Nc1ccc(Br)cc1-2 (stereo not drawn) | i | i
Fc1cccc2c1N[C@@H](c1c3ccccc3cc3ccccc13)[C@H]1CC=C[C@@H]21 | i | nt
O=[N+]([O-])c1cc(F)c(N2CCCC2)cc1N1CCCCCC1 | 79 | i
COc1ccc(/C=C2N=C(/C=C/c3ccccc3)OC\2=O)cc1 | i | i
CCC1CCCCN1C(=O)c1c(C)oc2ccn(Cc3ccccc3F)c(=O)c12 (stereo not drawn) | 68 | i
COc1ccccc1[C@H]1C(c2ccccc2)=NN(c2ccccc2)[C@@H]1CO | i | i
CCCN1CCC(=O)N([C@H](COc2ccccc2)Cc2ccccc2)CC1 | i | i
SMILES | mHTT-CaM PPI inh | Pf apPOL block
COc1ccc(NC(=O)[C@@H]2CC=C[C@@H]3CCN(Cc4ccccc4)C(=O)[C@@H]32)cc1 | i | i
COc1cc(/C=C2/C(=O)ON=C2C)ccc1OCC(C)C | i | i
CCc1cc(C(=O)Nc2ccc(C)cc2F)nc2ccnn12 | i | i
Oc1cccc2ccc(/C=C/c3ccc(F)cc3)nc12 | i | i
N#CC1=C(N)N(c2ccc(Br)cc2F)C2=C(C(=O)CCC2)C1c1ccsc1 (stereo not drawn) | i | i
Cc1cc(I)ccc1NC(=O)c1ccccc1F | i | i
COc1ccc(C(=O)N2CCc3c(nc4cc(-c5ccccc5)[nH]n4c3=O)C2)c(OC)n1 | 56.3 | i
Cc1nc2c(C(=O)O)cnn2c(C)c1Cc1ccccc1 | i | i
CC1(C)CC(=O)C2=C(C1)OC(N)=C(C#N)C2c1ccc(F)cc1 (stereo not drawn) | i | i
Cc1ccc(N2C(=O)NC(=O)/C(=C\c3ccc([N+](=O)[O-])s3)C2=O)cc1 | i | i
O=C(NCc1ccccc1C(F)(F)F)C1CCN(c2cc(N3CCOCC3)ncn2)CC1 | i | i
O=C(O)C1Cc2c([nH]c3ccccc23)C(c2cc(Br)ccc2O)N1 (stereo not drawn) | 56.7 | i
O=C1Nc2ccc(Br)cc2/C1=C/c1ccccc1 | i | i
O=C(c1ccc(Cn2cncn2)cc1)N1CCN(c2ccc(Cl)cc2)CC1 | i | i
Nc1ccc(Cl)cc1C(O)c1ccccc1 (stereo not drawn) | i | i
COc1cc(NC(=O)N2CCn3cccc3C2Cc2ccccc2)cc(OC)c1 (stereo not drawn) | i | i
N#CCC(=O)NN=Cc1ccc(-c2cc(C(F)(F)F)cc(C(F)(F)F)c2)o1 | nt | i
CC1C(=O)C(C)C(c2ccc(F)cc2)NC1c1ccc(F)cc1 (stereo not drawn) | i | i
O=C(/C=C/c1ccccc1)Nc1ccc(NC(=O)c2ccco2)cc1 | i | i
O=C(c1ccccc1)N1CCC(CCNS(=O)(=O)c2ccc(Cl)cc2)CC1 | 55 | i
COc1ccc(S(=O)(=O)CC(=O)Nc2nnc(-c3cc(C)oc3C)o2)cc1 | 57 | i
COc1cc(OC)c2c(-c3ccccc3)cc(=O)oc2c1C(CCN1CCCC1)c1ccc2c(c1)OCO2 (stereo not drawn) | 100.2 | i
COc1ccc(C2=NC3(CCCCC3)NC(c3ccccc3O)C2)cc1 (stereo not drawn) | 59 | i

Screening data from PubChem BioAssay.
